# Source: PubChem BioAssay (Tox21)
# Records with an inconclusive call do not appear. The source made the active and inactive calls. Calls come from the whole dose curve.
# Assay: qHTS assay to identify small molecule agonists of the endoplasmic reticulum stress response signaling pathway - cell viability counter screen (AID 1159517); note: nearly all actives have a fitted effect of over 50% in size
# Conditions: ESRE-bla HeLa viability, CellTiter-Glo luminescence, 5 h; series mostly up to 61 µM
# Description: U.S. Tox21 Program National Center for Advancing Translational Sciences [NCATS] NIH Chemical Genomics Center [NCGC] U.S. Environmental Protection Agency [EPA] National Institutes of Environmental Health Sciences [NIEHS] National Toxicology Program [NTP] U.S. Food and Drug Administration [FDA] Tox21 Assay Overview: Endoplasmic Reticulum (ER) plays an important role in cellular signaling, protein folding/maturation, stress response, lipid biosynthesis, calcium storage and release etc. Under stress conditions, proteins in ER misfold or unfold, and leading to the expression of ER stress responsive genes. ER stress has been associated with a variety of pathophysiological conditions such as cancer, inflammation, neurodegenerative diseases, diabetes, ischemic heart disease etc. To identify the compounds that induce ER stress response, an ER stress reporter cell line, CellSensor ESRE-bla HeLa (Life Technologies, Carlsbad, CA) containing a beta-lactamase reporter gene under control of the Endoplasmic reticulum Stress Response Element (ESRE) was used to screen Tox21 10K compound library. The cytotoxicity of the Tox21 compound library against the ESRE-bla HeLa cell line was tested in parallel by measuring cell viability using the CellTiter-Glo assay in the same wells.
# Tox21 Assay Protocol Summary: ESRE-bla HeLa cells were dispensed at 1,500 cells/6 uL of assay medium per well into black wall/clear-bottom 1536-well plates using a Multidrop Combi (ThermoFisher Scientific, Waltham, MA) dispenser. After the assay plates were incubated at 37 C and 5% CO2 for an overnight, 23 nL of compounds dissolved in DMSO, positive controls or DMSO only was transferred to the assay plate by a Pintool station (Kalypsys, San Diego, CA). The assay plates were incubated at 37 C and 5% CO2 for 5 hr. One uL of LiveBLAzer B/G FRET substrate (Life Technologies) was added using a FRD (Flying Reagent Dispenser, Aurora Discovery, San Diego, CA) and the plates were incubated at room temperature for 2 hr. Fluorescence intensity (405 nm excitation, 460 nm and 530 nm emissions) was measured using an Envision plate reader (PerkinElmer, Shelton, CT). For cytotoxicity, 4 ul/well of CellTiter-Glo reagent was added into the assay plates using an FRD. After 30 min incubation at room temperature, the luminescence intensity was measured using a ViewLux plate reader (PerkinElmer).
row,SMILES,outcome
1,CCCCCC1CCC(=O)O1 (stereo not given),inactive
2,Cc1cc(C)n(CO)n1,inactive
3,CCc1c(C)[nH]c2c1C(=O)C(CN1CCOCC1)CC2 (stereo not given),inactive
4,O=Cc1ccc([N+](=O)[O-])cc1,inactive
5,CC1(C)CC(O)CC(C)(C)N1[O],inactive
6,Cc1c(Nc2ncccc2C(=O)O)cccc1C(F)(F)F,inactive
7,OCCCO,inactive
8,CCOC(C)OCC,inactive
9,CCCCCCCCCCCCSCCOCCO,inactive
10,C=CCCC,inactive
11,Nc1ccccc1Nc1ccccc1,inactive
12,Cc1ccc(Cl)c(OCC(O)CNC(C)(C)C)c1 (stereo not given),inactive
13,CCCCCCCCCC(C)C=O (stereo not given),inactive
14,C[C@H](CN1CCCC1)C(=O)c1ccc(C(F)(F)F)cc1,inactive
15,CC(C)CCCCCOC(=O)CS,inactive
16,CCCCOC(=O)CC#N,inactive
17,O=C(Nc1ccc2c(c1)Cc1ccccc1-2)C(F)(F)F,inactive
18,Cc1ccc(NC=O)c(C)c1,inactive
19,CC(C)C[C@H](NC(=O)[C@H](Cc1ccccc1)NC(=O)c1cnccn1)B(O)O,inactive
20,CCCC1CCCC(=O)O1 (stereo not given),inactive

row,SMILES,outcome
1,O=C(OCCCCCOC(=O)c1ccccc1)c1ccccc1,inactive
2,C[C@H]1C[C@H]2[C@@H]3CCC4=CC(=O)C=C[C@]4(C)[C@@]3(F)[C@@H](O)C[C@]2(C)[C@@]1(O)C(=O)COP(=O)(O)O,inactive
3,CCN(CCCCOC(=O)c1ccc(OC)c(OC)c1)C(C)Cc1ccc(OC)cc1 (stereo not given),inactive
4,CCCCOC(=O)C(C)Oc1ccc(Oc2ccc(C(F)(F)F)cn2)cc1 (stereo not given),inactive
5,S=c1[nH][nH]c(=S)s1,inactive
6,NC(=O)c1cc[n+](CC2=C(C(=O)[O-])N3C(=O)[C@@H](NC(=O)Cc4cccs4)[C@H]3SC2)cc1,inactive
7,CC(CCl)OC(C)CCl (stereo not given),inactive
8,SCCOCCOCCS,inactive
9,OCCc1ccncc1,inactive
10,CCCOC(C)=O,inactive
11,CC(=O)Oc1cccc2c1C(=O)c1c(OC(C)=O)cc(C(=O)O)cc1C2=O,inactive
12,Cc1cc(C)c(C)c(O)c1,inactive
13,C/C(=C\C(C)CC(C)CC(C)C)C1CC(=O)OC1=O (stereo not given),inactive
14,N#CCCCC(C#N)CCC#N (stereo not given),inactive
15,O=C(O)COCC(=O)O,inactive
16,COc1cccc([C@H](O)C2CCN(CCc3ccc(F)cc3)CC2)c1OC,inactive
17,CCC(C(=O)O)c1ccc(N2Cc3ccccc3C2=O)cc1 (stereo not given),inactive
18,O=C(Nc1ccccc1)c1cc([N+](=O)[O-])ccc1Cl,inactive
19,C=CC(C)CCC=C(C)C (stereo not given),inactive
20,CC(=O)OCC(=O)[C@@]1(O)CC[C@H]2[C@@H]3CCC4=CC(=O)C=C[C@]4(C)[C@@]3(F)[C@@H](O)C[C@@]21C,inactive
